# Assay results: the supplement of paper PMC11417369
# The full ranking holds about 25,000 sequences; the median of “ln(normalized median fluorescence intensity)” is about 6.7, and the highest 2% start at about 10. Shown is part of a subset that was picked to be rich in the highest values.
# Tested on: PfHDP1 homeodomain (GST-tagged)
# Assay: gcPBM binding intensity (ln(normalized median fluorescence intensity)); higher = stronger DNA binding
# Method in brief: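 Plasmodium falciparum DNA-binding domains carrying a GST tag were expressed in E. coli and applied for 1 h, at about 25 μg on average, to an Agilent 4 × 180k array. The array held primer-extended double-stranded 36-bp intergenic genomic probes together with negative controls, and binding took place in 1× PBS with 1% milk, 0.2 mg/ml BSA, 0.5% salmon testes DNA and 0.03% Triton X-100. An Alexa488 anti-GST antibody detected bound protein, and the array was scanned at 488 nm. Binding intensity is taken as the highest Masliner-normalised natural-log median intensity across replicate spots of either probe orientation.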
row,Sequence,gcPBM binding intensity (ln)
1,CTATTTTATATGTGCACACATATACTCAGACAAATA [CACACA_site4761],10.6
2,TTTGATCGATGGATTTAACACACAAAAAAAAAAAAA [CACACA_site9279],6.32
3,CACACGCACGGACACACACACATATAAAATCTATAT [CACACA_site6428],7.73
4,ATATATATTTAAAAAAGTACAGAAGAAAATAACCCA [XGTACX_site642],7.19
5,TATCATTGTTCATGCTTGCACTTTTGTTACTGTTCC [GTGCAC_site9425],6.75
6,TTTTCTATAAGATTTGCACACAACTTATTCTATTAA [CACACA_site3752],10.6
7,TATTATTTACCTTGCTAGTTCGTTCCAAATTTTATG [XGTACX_negctrl_site197],7.19
8,ACTATATATATAAGTGCATGTTCATTATACCTAAAG [TGCATGCA_site696],7.49
9,TTTTTAAAATTTTTAAAAATATTATGTTAAATATAT [CACACA_negctrl_site415],6.29
10,AATATAATATAATGCACACATAAACAAAAAAAAAAA [CACACA_site783],10.5
11,GTTTTATTTATTTCATGTACACAAAAAAGGTTTTAA [XGTACX_site6525],6.97
12,TGTATGTATTAATGCGCACACAAAAAATAACAATAT [CACACA_site1848],7.88
13,ATTATCAATATGAAGGTGCATTTAAATAATATTTAC,9.62
14,TAATAAATCAAATGCACACACACAAAAAAAAAAAAA [CACACA_site161],10
15,TTTAAAAATAAAAGTACACACATAAACATATTGCAC [CACACA_site6784],7.47
16,ACAATGAGGATATATACACACATACATTAAAAAAAT [CACACA_site6955],6.71
17,ATTTTTTTTTTTTTATGTACATATAGGTGCAAATCA [XGTACX_site6748],11.1
18,CATATATATATATATACACACATATATATTTTCTTT [CACACA_site1457],7.04
19,AATGAGCGTTAAAAATGTACAGAAAATTGGAATTAT [XGTACX_site5743],6.75
20,TAAATTATAACGTGCACACATATTTAAAATGAAATG [CACACA_site2820],10
21,ACACATAAATGAATAAATAAATAAATATAAATATAA [CACACA_negctrl_site1784],6.21
22,ATATATATATATATTGCACACACAATTATTATTATT [CACACA_site8721],10.6
23,AAAAATAGTCTTCTTGCACTTTTTAATTTATTTTAA [CACACA_negctrl_site1322],6.76
24,TATATATATTTATGCACACAAAATATATTATATAAT [CACACA_site5955],10.4
25,AATGTATATATGTAATGTACATATATAATGTATATA [XGTACX_site6510],6.6

row,Sequence,gcPBM binding intensity (ln)
1,AAATTATTAAGTGATATAATATTCTATAGATGGGGA [CACACA_negctrl_site168],6.76
2,ATATAATATATATATTGTACATATATTTATAAGCAT [XGTACX_site3726],6.5
3,ATATTTTTATTAGTAGTGCAATTTAGTGTATATATA [GTGCAC_site9542],10.1
4,AAGAAAATATAAAATGCACACTATAAATTGTATATA [CACACA_site7928],9.72
5,ATTTATATGAAAATATGTACTTATATAAATTTATTT [XGTACX_site53],6.23
6,AGTGAGAAATACATAATAATACATTATGTGCATATT [XGTACX_negctrl_site247],10.7
7,TTTATGACTTGAAAAAGTACACATATATTTATGCAA [XGTACX_site5451],6.31
8,ACATTAACATTGTTGGTGCAAAATTAATATGTTTTT [GTGCAC_site9673],10.7
9,TAAAATATATAAAACTGTACATTTTAAAGGCACAAC [XGTACX_site8342],7.1
10,AATGGGGAAGGTTCTACACACAACGCAAATGCCTTA [CACACA_site2758],6.41
11,ATCATATTTATATTGGTGCATTATGCATGAAATTTA [GTGCAC_site9571],10.6
12,AAAAAAAAATACAAAATAGCAATAAATACACAAACG [GTGCAC_negctrl_site707],7.12
13,TCTTTTATGCACATTGAGTAAACAACATATTTTTAA [TGCATGCA_negctrl_site561],10.9
14,TTTTTTTTTTTTGGTGCATGCACATTTTGTTTTTTT [TGCATGCA_site570],10
15,TAACTTAATTTTAATGCACACAATTTATATATATAT [CACACA_site6022],10.5
16,TACAACAATTTTTGCACACACCAAAACATAAAATAA [CACACA_site4964],10.3
17,TGAATATTCATATGCACACAAATTAATATACATAAT [CACACA_site442],10.3
18,TTATTATGTATATATGCACACAATACCCAAAACAAC [CACACA_site80],9.84
19,TATTTTAGTAAAGGTGGTACTTTTAAGTTCATGTAT [XGTACX_site1854],6.23
20,AAATAAAAAGGGTGCACACAAAAATATATATATATA [CACACA_site1728],10.4
21,AAATAAAATAATAAAACATGCAAAAATAATGATTTA [TGCATGCA_site415],6.72
22,TATATATATATATATGTGCACTGAAAGAATTATACA [GTGCAC_site9586],9.76
23,CCTCATCCACTATGCACACAAAAAAGAAATACACTA [CACACA_site3422],9.52
24,AAAAAAATTAATGTGTGTACTTAGATATAATGTTTA [XGTACX_site8862],6.43
25,ATATATAATTTTTACACACGCAATAAATATATATAT [CACACA_site4283],7.7

row,Sequence,gcPBM binding intensity (ln)
1,TTTATGAAACAGTGCACACATAAAAATATATACATA [CACACA_site2992],10.1
2,TATCTCTCTTTCTGCTGTACATAAAAATTATATAAT [XGTACX_site5961],7.19
3,AAAAAATTAATAAAAACACACAAAAAAAATAAACAA [CACACA_site1907],6.94
4,ACACATATGCATATATGTACATAATATATTAAACTT [XGTACX_site5975],6.76
5,AAAATGCATTTGATGTGTACGCATTATAAAGAACAA [XGTACX_site4203],7.39
6,TAAATGCACATATACACACACCCAATTTTAAGTTTT [CACACA_site7428],11.1
7,TAATAATCAAACTATACACACATAAATAAATATATA [CACACA_site156],6.52
8,CATTATGTCATAAATGCACACATATATATATACATA [CACACA_site8454],9.98
9,AAATATCTACATATTTGTACATATTTATACATATTT [XGTACX_site6300],6.12
10,CTATATAAAAAAATTGCACACATAAATATATACATA [CACACA_site8325],9.87
11,ACACATACACATTAGGTGCATATATTTCAATATTAC [GTGCAC_site9423],9.83
12,TAATAAAAAAAGTGCACACACATAATATATATATAT [CACACA_site3340],9.23
13,AGTATAAGCATTATTGTGCACATAATTATAATTTTT,11
14,TTATAATATATATAAAAGAAAAAAAATTATAATATA [CACACA_negctrl_site90],6.53
15,CAAAAGGATATGCACACACACACACGGATATTTATA [CACACA_site7099],10.1
16,CTATTTTTATATTATTGTACGTTGTTATTATATATA [XGTACX_site1469],6.79
17,TAGTTAACAAATAATGCACACAAATGGATAAAATTA [CACACA_site9240],10.6
18,ATATATGATGTATTTGTGCACATATATATATTATTA [GTGCAC_site9471],10.7
19,GTATATAATTTATGTGCACACACTCCTATTTTTAGC [CACACA_site49],11.1
20,GAAAAATTAAAAATAACACACACATATATATATTTA [CACACA_site8896],6.38
21,TTAAAATTCAAAAAAAAAAATCAGAATATCAGAAAA [CACACA_negctrl_site1361],5.92
22,TTATATATTTTTTGCACACCAAAAAAGAGAATATTC [CACACA_site2730],10
23,AAAATTTAATATAATGCACACATAAAAAAAAAATCA [CACACA_site7882],10.7
24,ATTGTATCTGTATATGCACACAATATCTGTACTTCT [CACACA_site5445],10.1
25,AATAATGTATAATGATGTACAAAAAAGGAAGACATA [XGTACX_site2474],7.43

row,Sequence,gcPBM binding intensity (ln)
1,TATATTATATGTATTGCACACCTTCAACAACTACTT [CACACA_site8121],10.5
2,TATCATATATAAAGAGGTACGTAAGAATAGAAAATT [XGTACX_site798],7.27
3,AATATGAAATATATTACACACATTTATATGTTGAAA [CACACA_site1427],6.31
4,AATGCACAGCTCTTAGGCAAAAGTGGGTATTTACAC [GTGCAC_negctrl_site579],8.63
5,CGAAATAAATCTTATGCACACAAATAATTAATTAAA [CACACA_site8491],10.5
6,CAAACAATTAAACAAACACACATATACATGTATATA [CACACA_site2060],6.54
7,TTATTAGAAAAATGCACACCAAAAAAAAAAAAAAAA [CACACA_site2522],8.93
8,TTACATATTTTCATTTGTACATATTCATTTTTTTTC [XGTACX_site6988],6.47
9,CCTAAATTATATTATGCACACTTAAAAATATATTTA [CACACA_site5861],9.95
10,ATATTATCCCTATTTGCACACAAGAGTAATTTTTTA [CACACA_site3908],10.4
11,TCATACAATATTAAATGTACATATATATATATATAT [XGTACX_site8828],9.25
12,AAAAAATTAACGAGTGCACACATATTTAGATAAAAT [CACACA_site8958],10.7
13,ATATTTTACATATTTGCACACATATATTTATATACA [CACACA_site855],10.7
14,AAATAAAATTATAATACATGCATACATACATATATA [TGCATGCA_site69],6.3
15,TTTATCAAAATAAATGCACACAAATTGCACATATCT [CACACA_site8281],10.9
16,AATGCTATCATTAATGCACACATTTAAACTTAATAT [CACACA_site5878],10.6
17,CTTTCTTATTTGAACGCATGCATTTGTACCTTTTAT [TGCATGCA_site671],6.85
18,AATAATATTTATTTTTGTACATATGTGCATTATAAA [XGTACX_site3682],11.2
19,ATTGGGTACAAATACACACACATATAAATATTAATA [CACACA_site7173],6.68
20,TTTTTTTTTTATTTTGCACACTTCTAATTTAGTTCT [CACACA_site5828],10.7
21,TACTTATTATGAAACACACACCAAAACTACAGAATA [CACACA_site6265],7.04
22,TTTAATTATTAGTGTGCACACAACTATGAGTTTTTA [CACACA_site8997],10.8
23,ATTTATATTACCCTTGCATGTAGGTGCAATTTTTTT [TGCATGCA_site757],10.5
24,GTTTATTTATTTTATGTGCACATATAACAAAAAAAA,10.7
